The assay concerns the target Dual specificity protein kinase CLK2 (Homo sapiens) (UniProt P49760). The settings on record: at 0.1 µM.
Chain of Dual specificity protein kinase CLK2 (Homo sapiens) (P49760 whole entry, looked up): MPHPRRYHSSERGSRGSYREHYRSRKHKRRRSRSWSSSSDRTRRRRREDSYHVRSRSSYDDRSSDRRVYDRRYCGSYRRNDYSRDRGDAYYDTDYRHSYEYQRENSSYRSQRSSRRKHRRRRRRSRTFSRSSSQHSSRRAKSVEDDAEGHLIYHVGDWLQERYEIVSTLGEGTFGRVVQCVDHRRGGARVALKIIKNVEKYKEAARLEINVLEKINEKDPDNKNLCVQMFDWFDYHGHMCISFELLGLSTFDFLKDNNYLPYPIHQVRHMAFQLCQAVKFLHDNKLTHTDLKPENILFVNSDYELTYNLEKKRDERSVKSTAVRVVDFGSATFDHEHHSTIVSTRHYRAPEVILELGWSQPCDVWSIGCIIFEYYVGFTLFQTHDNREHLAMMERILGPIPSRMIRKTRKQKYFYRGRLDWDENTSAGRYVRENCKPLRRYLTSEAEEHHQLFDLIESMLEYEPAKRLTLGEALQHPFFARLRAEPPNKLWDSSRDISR
`Nc1ccc(C#Cc2cncnc2Nc2ccc(OCc3cccc(F)c3)c(Cl)c2)cc1`: the inhibition (usually the change of the read-out against control, counted positive when it falls) is 0.14%.
Regarding `ON=C1CCc2cc(-c3nc(C4CCNCC4)[nH]c3-c3ccncc3)ccc21`, the inhibition was found to be 2.05%.
For the compound `CS(=O)(=O)CCNCc1nc(-c2ccc3ncnc(Nc4ccc(OCc5cccc(C(F)(F)F)c5)cc4)c3c2)cs1`, the inhibition was -2.75%.
Regarding `Cc1ccc2c(-c3ccnc(Nc4ccc5c(c4)OCCO5)n3)c(-c3ccc(C(F)(F)F)cc3)nn2n1`, the inhibition stood at 1.25%.
With `CN(C)C(=O)O[C@H]1CN[C@H](C#Cc2cc3ncnc(Nc4ccc(OCc5cccc(F)c5)c(Cl)c4)c3s2)C1` the figure was -0.97%; with `COc1cc(/C=N/Nc2ncnc3c2cnn3C(C)C)ccc1O`, 3.4%.
With `Cc1cc(Cl)cc2c1NC(=O)C2=NNc1ccc(S(N)(=O)=O)cc1` the figure was 0.86%.
As to `Nc1nccc(-c2c(-c3ccc(F)cc3)nn3cc(C(F)(F)F)ccc23)n1`, the inhibition turned out to be 1.36%.
In the case of `COC(=O)c1cncc(/C=C/c2c(C)cc(O)cc2C)c1`, the inhibition was -0.85%.
Next, `Cc1nc(-c2ccccc2)n2nc(NCCCN3CCOCC3)ncc12`: 3.46%; `Cc1ccc2c(c1)/C(=N/Nc1ccc(S(N)(=O)=O)cc1)C(=O)N2`: 1.98%; `CCCN1CCCC(c2ccc(Nc3nc(Nc4cc(F)ccc4C(N)=O)c4cc[nH]c4n3)c(OC)c2)C1` (stereo not given): 67.3%.
Next, `CN(c1ccc(NC(=O)Nc2ccc(OC(F)(F)F)cc2)cc1)c1ccnc(Nc2cccc(S(N)(=O)=O)c2)n1`: 1.61%; `O=C1Nc2ccccc2/C1=C/Nc1ccc2[nH]c(=O)[nH]c2c1`: 6.03%; `FC(F)(F)c1ccc(-c2nn3ncccc3c2-c2ccnc(Nc3ccc4c(c3)OCCO4)n2)cc1`: 2.1%.

For the origin of these results see ChEMBL document CHEMBL1961873, “Compounds: GSK PKIS; Assays: Nanosyn kinase panel” (2012).
